{"source": "PubChem BioAssay AID686978", "about": "(National Center for Advancing Translational Sciences (NCATS), 2013)", "note": "Out of some 420,000 compounds screened, about 64,000 (15%) were called active. Inconclusive results (about 27%) are left out. These entries were drawn from the full list. Unmarked numbers belong to inactive results. The call rests on the fitted dose curve; in most records, active means well fitted inhibition curve with a large enough effect; inconclusive means small, poorly fitted or top-dose-only effect; inactive means flat fitted curve, though single readings scatter. On the % scale 0 is the no-effect control and ±100 the full control effect; potency means the concentration at half of the fitted maximal effect.", "data": [{"assay": "qHTS for Inhibitors of human tyrosyl-DNA phosphodiesterase 1 (TDP1): qHTS in cells in absence of CPT; further: nearly all actives have a fitted effect of over 55% in size", "conditions": "DT40 Tdp1-/- hTDP1 cells, no CPT, ATP luminescence, 48 h; activity change, negative = growth inhibition: at 46.2 µM (top of the series)", "procedure,_shortened": "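Luminescent ATP content (CellTiter-Glo) served as the growth readout. Knockout chicken DT40 cells expressing human TDP1 were exposed to compounds without camptothecin for a minimum 48 hr at 37 °C.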", "units": {"activity change, negative = growth inhibition": "%"}, "values": [{"smiles": "COc1ccc(S(=O)(=O)NC(C)C(=O)N2CCCCCC2)cc1", "note": "(stereo not given)", "activity change, negative = growth inhibition": 12.3}, {"smiles": "O=C(COC(=O)c1ccc(Cl)nc1)NCc1cccs1", "activity change, negative = growth inhibition": 2.89}, {"smiles": "O=C(COc1ccc(/C=N/NC(=O)c2ccc(O)cc2)cc1)Nc1ccc([N+](=O)[O-])cc1", "activity change, negative = growth inhibition": -17.6}, {"smiles": "CC(=O)c1ccc(NC(=O)C2CC(=O)Nc3nc4ccccc4n32)cc1", "note": "(stereo not given)", "activity change, negative = growth inhibition": -8.52}, {"smiles": "Nc1c(N(CCCO)C(=O)C2CCCC2)c(=O)[nH]c(=O)n1Cc1ccccc1", "activity change, negative = growth inhibition": 13.1}, {"smiles": "COc1ccc(S(=O)(=O)NC(=O)C2(C)CCN2C(=O)COc2ccc(Cl)cc2)cc1", "note": "(stereo not given)", "activity change, negative = growth inhibition": -15.8}, {"smiles": "COc1nc(NC2CCCCC2)nc(N2CCCCCC2)n1", "Potency": "12.6 µM (active)"}, {"smiles": "CC(C)Cc1nc(Cl)c(C#N)c2c1CCC2", "activity change, negative = growth inhibition": -18.1}, {"smiles": "Cc1ccc(C(=O)Nc2ccccc2C(=O)NC2CCCCC2)cc1S(=O)(=O)N1CCOCC1", "Potency": "18.4 µM (active)"}, {"smiles": "COc1ccc(C(=O)NC2CC2)cc1OC1CCN(Cc2ccc(SC)cc2)CC1", "activity change, negative = growth inhibition": -1.42}, {"smiles": "O=C(O)CCCC(=O)Nc1ccccc1-n1ccnc1", "activity change, negative = growth inhibition": 1.45}, {"smiles": "Cc1ccc(N2C(=O)c3ccccc3C2(O)c2ncc[nH]2)cc1", "note": "(stereo not given)", "activity change, negative = growth inhibition": -4.39}, {"smiles": "CCOc1cnc(C(=O)NNC(=O)c2ccccc2Br)o1", "activity change, negative = growth inhibition": 1.36}, {"smiles": "CCOC(=O)N1CCN(c2c(NCCCN3CCCC(C)C3)c(=O)c2=O)CC1", "note": "(stereo not given)", "activity change, negative = growth inhibition": -4.27}, {"smiles": "COC(=O)c1ccc(COc2ccc(C#N)cc2)o1", "activity change, negative = growth inhibition": 3.16}, {"smiles": "CCN(CC)CCNC(=O)C1c2ccccc2C(=O)N(C)C1c1cn(C)c2ccccc12", "note": "(stereo not given)", "activity change, negative = growth inhibition": -1.64}, {"smiles": "COc1ccc(S(=O)(=O)N(C)C[C@@H]2Oc3ccc(NS(=O)(=O)c4cn(C)cn4)cc3C(=O)N([C@@H](C)CO)C[C@@H]2C)cc1", "activity change, negative = growth inhibition": 2.75}, {"smiles": "COc1cccc(C(=O)Oc2cc(C)[nH]c(=O)c2[N+](=O)[O-])c1", "activity change, negative = growth inhibition": -8.65}, {"smiles": "O=C(CSc1nnc2ccc(-c3ccncc3)nn12)N1CCCCC1", "activity change, negative = growth inhibition": 13.2}, {"smiles": "O=C(Cn1ncc2c3ccccc3n(Cc3ccccc3)c2c1=O)NC1CCCCCC1", "Potency": "3.66 µM (active)"}, {"smiles": "COCCNC(=S)N1CCC(NC(=O)C23CC4CC(CC(C4)C2)C3)CC1", "activity change, negative = growth inhibition": -11.4}, {"smiles": "CC(=O)N1CCN(CC(c2ccccc2)c2ccccc2)CC1", "activity change, negative = growth inhibition": -19.7}, {"smiles": "Cc1nc2nc[nH]n2c(=O)c1NC(=O)c1cccc(OCC(C)C)c1", "activity change, negative = growth inhibition": -10.7}, {"smiles": "COc1ccc(OCc2cccc(C(=O)N3CCCC3)c2)cc1", "activity change, negative = growth inhibition": -22.2}, {"smiles": "CSc1ncnc2c1ncn2CCCNCC(C)c1ccccc1", "note": "(stereo not given)", "activity change, negative = growth inhibition": -10.2}, {"smiles": "COc1ccc(-c2cn[nH]c2-c2ccc(OC)cc2)cc1", "activity change, negative = growth inhibition": -22.1}, {"smiles": "CCOc1ccc(N(CC)C(=O)c2cc3c(=O)oc4ccccc4c3s2)cc1", "activity change, negative = growth inhibition": -25.6}, {"smiles": "Cc1ccc(C(=O)O/N=C(\\N)c2ccccn2)cc1Cl", "activity change, negative = growth inhibition": -22.4}, {"smiles": "COc1ccc(N2CCN(C(=O)CSCc3nc(-c4ccccc4Cl)oc3C)CC2)cc1", "Potency": "16.4 µM (active)"}, {"smiles": "Cc1nn(C(=O)c2c(F)cccc2F)c(C)c1S(=O)(=O)N1CCOCC1", "activity change, negative = growth inhibition": 1.73}, {"smiles": "Cc1nnc(OCC(=O)NCCC2=CCCCC2)c2ccccc12", "activity change, negative = growth inhibition": -11.7}, {"smiles": "Cc1nn2c(NCCN(C)C)c3c(nc2c1-c1ccccc1)CCC3", "Potency": "25.9 µM (active)"}, {"smiles": "Cc1ccc(S(=O)(=O)N2CCN(C(=O)COC(=O)/C=C/c3cccc(Cl)c3)CC2)c(C)c1", "Potency": "23.1 µM (active)"}, {"smiles": "O=C(NC1CCCC1)C1c2ccccc2OCC(=O)N1CC(F)(F)F", "note": "(stereo not given)", "activity change, negative = growth inhibition": -22.1}, {"smiles": "C[C@H](NC(=O)NCCc1ccccc1)C(=O)O", "activity change, negative = growth inhibition": 3.87}, {"smiles": "O=C(CO/N=C/c1ccccc1O)NNC(=O)c1ccccc1Cl", "Potency": "0.184 µM (active)"}, {"smiles": "O=C(Nc1cccc(S(=O)(=O)N2CCCC2)c1)c1cncc(Br)c1", "Potency": "13 µM (active)"}, {"smiles": "O=C(NCc1ccccc1)c1ccc(S(=O)(=O)Nc2cccc(C(F)(F)F)c2)cc1", "activity change, negative = growth inhibition": -0.815}, {"smiles": "COc1ccc(CNC2CCCCC2)cc1", "activity change, negative = growth inhibition": -10.9}, {"smiles": "Cn1c(=O)c2c(SCC(=O)N3CCc4ccccc43)nc(-c3ccc(Cl)cc3)nc2n(C)c1=O", "activity change, negative = growth inhibition": 0.535}, {"smiles": "Cc1ccc(F)cc1NC(=O)c1cccc(N(C)C)c1", "activity change, negative = growth inhibition": -1.61}, {"smiles": "Cc1ccc(C)c(NC(=O)NNC(=O)c2ccc3ccccc3c2O)c1", "activity change, negative = growth inhibition": -26.2}, {"smiles": "CCn1cc(/C=C(\\NC(=O)c2cc(OC)c(OC)c(OC)c2)C(=O)N2CCN(C)CC2)c2ccccc21", "activity change, negative = growth inhibition": 1.95}, {"smiles": "CCOC(=O)c1ccc(NC2Nc3cc(C)nn3S2)cc1", "note": "(stereo not given)", "activity change, negative = growth inhibition": 3}, {"smiles": "O=C(CSC(=S)N1CCOCC1)c1cc(Br)cc(Br)c1O", "activity change, negative = growth inhibition": -13.5}]}]}
